{"source": "the supplement of paper PMC6522484", "key": {"DLD1 [1]": {"test_system": "DLD1", "assay": "cell viability (CellTiter-Glo) relative to plate median (fraction of plate median); higher = more viable cells", "conditions": "5 µM; treatment time 24 h; reporter: 7TFP", "outline": "(§1)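 For this screen, colorectal cancer cell lines carrying stable lentiviral TCF/Wnt firefly luciferase reporters, either 7TFP or TCF4/Wnt, were seeded into 384-well plates. A day's wait of 24 h preceded addition of library compounds at a final 5 µM, which stayed on the cells for 24 h. Firefly luciferase or CellTiterGlo luminescence, read on parallel plates, was normalised to the plate median per well, and the reported value is the mean of two independent replicates.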"}, "HCT116": {"test_system": "HCT116", "assay": "cell viability (CellTiter-Glo) relative to plate median (fraction of plate median); higher = more viable cells", "conditions": "5 µM; treatment time 24 h; reporter: TCF4/Wnt", "outline": "as §1"}, "SW480 [2]": {"test_system": "SW480", "assay": "cell viability (CellTiter-Glo) relative to plate median (fraction of plate median); higher = more viable cells", "conditions": "5 µM; treatment time 24 h; reporter: 7TFP", "outline": "as §1"}, "DLD1 [3]": {"test_system": "DLD1", "assay": "TCF/Wnt firefly luciferase reporter signal relative to plate median (fraction of plate median); higher = higher Wnt reporter signal", "conditions": "5 µM; treatment time 24 h; reporter: 7TFP", "outline": "as §1"}, "SW480 [4]": {"test_system": "SW480", "assay": "TCF/Wnt firefly luciferase reporter signal relative to plate median (fraction of plate median); higher = higher Wnt reporter signal", "conditions": "5 µM; treatment time 24 h; reporter: 7TFP", "outline": "as §1"}}, "note": "± gives the standard deviation of the averaged measurements.", "data": [{"smiles": "CC(=O)N[C@@H](CC(C)C)C(=O)O", "values": [{"measurement": "cell viability", "setting": "DLD1 [1]", "result": "1.04 ± 0.014"}, {"measurement": "cell viability", "setting": "HCT116", "result": "1.04 ± 0.093"}, {"measurement": "cell viability", "setting": "SW480 [2]", "result": "0.966 ± 0.062"}, {"measurement": "TCF/Wnt firefly luciferase reporter signal", "setting": "DLD1 [3]", "result": "1.03 ± 0.18"}, {"measurement": "TCF/Wnt firefly luciferase reporter signal", "setting": "SW480 [4]", "result": "1.13 ± 0.057"}]}, {"smiles": "O=C(OOC(=O)c1ccccc1)c1ccccc1", "values": [{"measurement": "cell viability", "setting": "DLD1 [1]", "result": "1.015 ± 0.0071"}, {"measurement": "cell viability", "setting": "HCT116", "result": "1.12 ± 0.16"}, {"measurement": "cell viability", "setting": "SW480 [2]", "result": "0.998 ± 0.031"}, {"measurement": "TCF/Wnt firefly luciferase reporter signal", "setting": "DLD1 [3]", "result": "0.96 ± 0.071"}, {"measurement": "TCF/Wnt firefly luciferase reporter signal", "setting": "SW480 [4]", "result": "1.03 ± 0.053"}]}, {"smiles": "Fc1ccc([C@@H]2CCNC[C@H]2COc2ccc3c(c2)OCO3)cc1", "values": [{"measurement": "cell viability", "setting": "DLD1 [1]", "result": "0.977 ± 0.021"}, {"measurement": "cell viability", "setting": "HCT116", "result": "1.02 ± 0.12"}, {"measurement": "cell viability", "setting": "SW480 [2]", "result": "1.02 ± 0.021"}, {"measurement": "TCF/Wnt firefly luciferase reporter signal", "setting": "DLD1 [3]", "result": "1.1 ± 0.085"}, {"measurement": "TCF/Wnt firefly luciferase reporter signal", "setting": "SW480 [4]", "result": "1.13 ± 0.042"}]}, {"smiles": "CC(=O)C1=C(CO)C(=O)c2cccc(O)c2C1=O", "note": "[Bhimamycin E]", "values": [{"measurement": "cell viability", "setting": "DLD1 [1]", "result": "1.05 ± 0.042"}, {"measurement": "cell viability", "setting": "HCT116", "result": "1.04 ± 0.068"}, {"measurement": "cell viability", "setting": "SW480 [2]", "result": "0.9945 ± 0.0021"}, {"measurement": "TCF/Wnt firefly luciferase reporter signal", "setting": "DLD1 [3]", "result": "0.983 ± 0.14"}, {"measurement": "TCF/Wnt firefly luciferase reporter signal", "setting": "SW480 [4]", "result": 1.01}]}, {"smiles": "CCOC(=O)[C@@](C)(N)Cc1ccc(O)c(O)c1", "values": [{"measurement": "cell viability", "setting": "DLD1 [1]", "result": "1 ± 0.025"}, {"measurement": "cell viability", "setting": "HCT116", "result": "0.93 ± 0.098"}, {"measurement": "cell viability", "setting": "SW480 [2]", "result": "0.979 ± 0.044"}, {"measurement": "TCF/Wnt firefly luciferase reporter signal", "setting": "DLD1 [3]", "result": "1.1 ± 0.12"}, {"measurement": "TCF/Wnt firefly luciferase reporter signal", "setting": "SW480 [4]", "result": "1.07 ± 0.064"}]}, {"smiles": "COc1ccc(Cl)cc1C(=O)NCCc1ccc(S(=O)(=O)NC(=O)NC2CCCCC2)cc1", "values": [{"measurement": "cell viability", "setting": "DLD1 [1]", "result": "1.005 ± 0.0071"}, {"measurement": "cell viability", "setting": "HCT116", "result": "0.962 ± 0.082"}, {"measurement": "cell viability", "setting": "SW480 [2]", "result": "0.976 ± 0.049"}, {"measurement": "TCF/Wnt firefly luciferase reporter signal", "setting": "DLD1 [3]", "result": "1.12 ± 0.13"}, {"measurement": "TCF/Wnt firefly luciferase reporter signal", "setting": "SW480 [4]", "result": "1.14 ± 0.05"}]}, {"smiles": "NC(CO)C(=O)NNCc1ccc(O)c(O)c1O", "note": "(stereo not given)", "values": [{"measurement": "cell viability", "setting": "DLD1 [1]", "result": "1.03 ± 0.028"}, {"measurement": "cell viability", "setting": "HCT116", "result": "1.07 ± 0.13"}, {"measurement": "cell viability", "setting": "SW480 [2]", "result": "1.02 ± 0.021"}, {"measurement": "TCF/Wnt firefly luciferase reporter signal", "setting": "DLD1 [3]", "result": "1.07 ± 0.021"}, {"measurement": "TCF/Wnt firefly luciferase reporter signal", "setting": "SW480 [4]", "result": "1.08 ± 0.021"}]}, {"smiles": "N/C(=N\\C(=O)c1nc(Cl)c(N)nc1N)NCc1ccccc1", "values": [{"measurement": "cell viability", "setting": "DLD1 [1]", "result": "0.986 ± 0.035"}, {"measurement": "cell viability", "setting": "HCT116", "result": "0.969 ± 0.17"}, {"measurement": "cell viability", "setting": "SW480 [2]", "result": "0.998 ± 0.031"}, {"measurement": "TCF/Wnt firefly luciferase reporter signal", "setting": "DLD1 [3]", "result": "1.07 ± 0.16"}, {"measurement": "TCF/Wnt firefly luciferase reporter signal", "setting": "SW480 [4]", "result": "1.04 ± 0.066"}]}]}
